Assay outcomes deposited in PubChem by several laboratories.
NLRP3 yeast inh – blocks the NALP3 inflammasome reconstituted in yeast | Yeast reconstituted NLRP3/ASC/caspase-1, beta-gal luminescence, 24 h | 330,000 tested, 0.39% active | inhibition, % at 10 µM;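 active = inhibition of 50% or more; inactive = inhibition below 50%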;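 note: plate controls were induced DMSO wells for no effect and uninduced yeast grown without galactose for full effect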
CHT allo act – allosterically activates the human high affinity choline transporter; Q9GZV3; 310,000 tested, 0.49% active; AID 488977; CHT-expressing cells, membrane potential dye, choline EC20; hits give high values; LV-AA mutant CHT in HEK293 cells; B-score at 10 µM;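 active = initial fluorescence not abnormally high and integrated response B-score, plate-corrected, over 3 SD above library mean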
Target sequence (Q9GZV3 whole entry, looked up): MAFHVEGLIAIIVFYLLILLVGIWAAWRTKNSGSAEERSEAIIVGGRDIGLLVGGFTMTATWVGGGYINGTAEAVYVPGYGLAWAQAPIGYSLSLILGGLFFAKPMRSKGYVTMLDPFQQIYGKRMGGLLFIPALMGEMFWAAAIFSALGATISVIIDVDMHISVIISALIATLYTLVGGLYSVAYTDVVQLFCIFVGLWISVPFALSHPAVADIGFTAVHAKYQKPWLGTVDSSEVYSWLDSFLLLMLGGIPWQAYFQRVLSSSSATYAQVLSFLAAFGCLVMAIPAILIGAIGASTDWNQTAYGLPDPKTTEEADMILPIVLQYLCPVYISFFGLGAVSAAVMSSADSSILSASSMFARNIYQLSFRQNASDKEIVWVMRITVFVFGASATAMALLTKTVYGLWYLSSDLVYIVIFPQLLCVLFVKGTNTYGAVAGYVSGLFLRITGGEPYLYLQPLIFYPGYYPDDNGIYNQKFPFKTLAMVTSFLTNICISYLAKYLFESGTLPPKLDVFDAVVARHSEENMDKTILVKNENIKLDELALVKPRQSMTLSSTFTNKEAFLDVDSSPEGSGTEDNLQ
Mot1-301 SUMO – blocks SUMOylation pathway, rescuing yeast Mot1-301 growth | S. cerevisiae Mot1-301 growth rescue, ATP luminescence, 38.5C; percent above DMSO median, 100 means doubled | growth rescue, % at 18.8 µM | 320,000 tested, 1% active | AID 2716;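 active = every valid replicate shows activation above 250% relative to neutral control wells; inactive = the rest, any valid replicate at or below 250%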;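 note: OY570 slx delta 5 strain wells were the positive control but not used for scaling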
Bfl-1 A1 inh – inhibitors of the anti-apoptotic protein A1, read as caspase activation | MEF A1-2A-BIM cells, Caspase-Glo 3/7 luminescence, 3 h; percent of clofoctol response, vehicle zero | caspase activation, % (concentration not given with the values) | 330,000 tested, 0.066% active | AID 2462;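 active = over half of replicate activation scores above 10%, or exactly half above 10 with the replicate mean above 10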
CHT inh – inhibitors of human choline transporter CHT. Q9GZV3. CHT-expressing cells, membrane potential dye, choline response; hits give low values. B-score at 10 µM. 310,000 tested, 0.86% active. AID 488975;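 active = B-score over 3 SD under the library average, and starting fluorescence ratio not unusually high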;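 note: choline stimulus applied at its EC90 after an EC20 pre-addition; B-score computed on integrated fluorescence ratio after choline addition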
NALP1 inh – blocks the NALP1 inflammasome reconstituted in yeast; S. cerevisiae NALP1/ASC/caspase-1 growth, X-gal OD620, 72 h; inhibition, % at 10 µM; 280,000 tested, 0.61% active; in the data active = inhibition mostly above about 24%, no sharp cut-off; inactive = mostly below about 32%
NALP3 yeast conf – confirmation of NALP3 inhibitors in yeast. yeast expressing human NALP3, luminescence. 1,300 tested, 81% active. shares compounds with NLRP3 yeast inh. inhibition, % at 10 µM; in the data active = inhibition above about 48%
Casp1 ASC ctr – caspase-1-ASC yeast counter-screen hit. yeast expressing Caspase-1-ASC, luminescence counter screen. inhibition, % at 10 µM. shares compounds with NLRP3 yeast inh. AID 488784. 1,000 tested, 66% active
NALP3 retest – retest-confirmed inhibitor of NALP3 in yeast; shares compounds with NLRP3 yeast inh; yeast expressing human NALP3, luminescence read-out; inhibition, % at 10 µM; 1,000 tested, 53% active; AID 488794
* marks the source's active call; other numbers are inactive results; i = inactive; · = no result given. Shown are actives, neighbours in structure and some others; about 3% of the full set was active somewhere. Cut-off read from the data, not from the text of the source, unless noted: active = inhibition above about 50%; inactive = the rest.

SMILES | NLRP3 yeast inh | CHT allo act | Mot1-301 SUMO | Bfl-1 A1 inh | CHT inh | NALP1 inh | NALP3 yeast conf | Casp1 ASC ctr | NALP3 retest
CC(C)NC(=O)C(c1ccc(F)cc1)N(Cc1ccco1)C(=O)CCC(=O)Nc1ccccn1 (configuration not stated) | 16 | i | 36 | 0 | i | -5 | · | · | ·
Cc1ccc(C(=O)Nc2nc(-c3ccccn3)cs2)s1 | 40 | · | 28 | -3 | · | · | · | · | ·
FC(F)(F)c1cccc(N2CCc3cn[nH]c32)c1 | 97* | i | -13 | 0 | i | · | 99* | 99* | 97*
Cn1c(C(=O)NCCN2CCc3ccccc3C2)cc2c(=O)n(C)c3ccccc3c21 | 12 | i | -14 | -1 | i | 4 | · | · | ·
Cn1c(=O)cc(OCC(=O)NCCC2=CCCCC2)c2ccccc21 | -5 | i | -9 | 2 | i | -15 | · | · | ·
O=C(NC1CCCCC1)c1noc2c1CCCCC2 | 51* | i | 1 | -3 | i | 52 | 67* | 54* | 50
Cc1ccc(N/C(N)=N/c2nc(CSc3ccc(C)cc3)cc(=O)[nH]2)cc1 | · | · | · | · | · | 15 | · | · | ·
COc1ccccc1C(=O)Nc1nnc(-c2ccco2)s1 | 56* | i | 16 | 0 | i | -6 | 57* | 68* | 55*
N#C/C(=C\c1ccc(F)c(Br)c1)C(=O)NC1CC1 | 12 | i | -15 | 0 | i | 2 | · | · | ·
CC1(C)CC(=O)C2=C(C1)Nc1ccccc1NC2c1ccc(F)cc1 (configuration not stated) | -1 | i | -1 | 0 | i | 14 | · | · | ·
CCc1cc(C(=O)Nc2ccccc2N2CCOCC2)sc1C | 51* | · | 52 | 3 | · | · | 53* | 34 | 42
Cc1ccc2nc(NC(=O)Cc3cccs3)sc2c1 | 52* | i | 23 | -4 | i | 26 | 63* | 51* | 53*
COC(=O)c1ccc(COc2ccc3c(C)c(C)c(=O)oc3c2C)o1 | · | · | 316 | · | · | 13 | · | · | ·
Cc1csc(SC(C)c2nc3scc(-c4ccccc4)c3c(=O)[nH]2)n1 (configuration not stated) | -5 | i | -13 | -1 | i | · | · | · | ·
O=C(NC(Nc1nc2ccc([N+](=O)[O-])cc2s1)(C(F)(F)F)C(F)(F)F)c1ccccc1Cl | 74* | i | 2 | -1 | i | 105* | 94* | 87* | 94*
CC(C)(c1cc(Br)c(O)c(Br)c1)c1cc(Br)c(O)c(Br)c1 | 53* | · | -17 | 0 | · | · | 49* | · | ·
Cn1cc(/C=C2\SC(=O)N(c3ccc(O)cc3)C2=O)c2ccccc21 | 4 | i | -2 | 0 | i | · | · | · | ·
O=C(/C=C\c1ccccc1)Oc1cccc2cccnc12 | 53* | i | -15 | 0 | i | -20 | 42 | 41 | 37
O=C(Nc1ccc(-c2nc3ccccc3o2)cc1)C1CCCO1 (configuration not stated) | 55* | i | -32 | -14 | i | 8 | 72* | 60* | 41
CCOC(=O)N1CCN(C(=O)c2cc3c(s2)-c2c(C)cccc2OC3)CC1 | 11 | i | 4 | 0 | i | 25 | · | · | ·
c1ccc2c(c1)CSc1ccccc1N2 | 53* | i | 79 | -1 | i | · | 30 | · | ·
CCSc1nc2sc3c(c2c(=O)n1-c1ccccc1)CCN(C)C3 | 51* | i | 19 | 0 | i | 13 | 66* | 48 | 46
O=C(Nc1ccc([N+](=O)[O-])cc1Cl)c1cc(Cl)ccc1O | 96* | i | -17 | -11 | i | · | 99* | 100* | 97*
CCN(CC(=O)N1CCN(C)CC1)S(=O)(=O)c1ccc(Cl)cc1 | 18 | i | -4 | 0 | i | 29 | · | · | ·
C=CCOc1nc2c(c(=O)n(Cc3ccc(Cl)cc3)c(=O)n2C)n1C | 55* | i | 47 | 0 | i | 19 | 42 | 41 | 36
SMILES | NLRP3 yeast inh | CHT allo act | Mot1-301 SUMO | Bfl-1 A1 inh | CHT inh | NALP1 inh | NALP3 yeast conf | Casp1 ASC ctr | NALP3 retest
COc1cccc(NC(=O)CSc2nnc(-c3ccoc3C)n2C)c1 | -1 | i | -14 | -1 | i | 1 | · | · | ·
COc1ccc(C(C)=O)cc1CSc1ccc(S(=O)(=O)N2CCOCC2)cn1 | 25 | · | 13 | 0 | · | · | · | · | ·
CC(=O)N(CN1C(=O)c2ccccc2C1=O)c1cccc(C)c1 | 1 | i | -1 | 0 | i | -4 | · | · | ·
Cc1cccc[n+]1CC(=O)Nc1ccccc1 | 7 | i | -20 | -1 | i | -1 | · | · | ·
COc1ccccc1OCCCc1c(C)n[nH]c1C | 51* | i | -16 | 1 | i | 43* | 88* | 95* | 81*
COc1ccc(Cn2nnnc2CN2CCc3ccccc32)cc1 | 17 | i | 4 | 0 | i | 2 | · | · | ·
COC(=O)c1ccc(Oc2ccc(S(=O)(=O)N3CCCCC3)cc2N)cc1 | 88* | i | -16 | -1 | i | 56* | 94* | 93* | 88*
COc1cccc(NC(=O)CN(C)C(=O)CNC(=O)c2sc3ccccc3c2Cl)c1 | -1 | · | -5 | 0 | · | · | · | · | ·
O=C(NC1CCCCC1)c1c(O)nc2sccn2c1=O | 58* | i | -29 | 0 | i | · | 74* | 34 | 42
CC(=O)Oc1c(I)cc(I)cc1C(=O)Nc1ccc(Cl)cc1 | 60* | i | 0 | -3 | i | 3 | 77* | 47 | 58*
O=C(c1ccc(F)cc1)n1ccc(-c2cnc(-c3ccccc3)s2)n1 | 73* | i | 1 | -8 | i | 5 | 57* | 12 | -1
O=C(NCc1ccc(F)cc1)c1cc(-c2cccs2)on1 | 51* | i | 18 | 0 | i | 12 | 69* | 45 | 37
O=C(O)CCn1c2c(c3ccccc31)CCCC2 | 20 | i | 3 | -1 | i | 6 | · | · | ·
CCc1noc(C)c1C(=O)Nc1nc2c(F)cc(F)cc2s1 | 72* | · | 136 | -14 | · | · | 76* | 79* | 67*
Cc1ccc(-c2c[n+](CC(=O)c3cccs3)c3n2CCC3)cc1 | 3 | i | -12 | 0 | i | -3 | · | · | ·
